According to PubChem BioAssay:
The source made the active and inactive calls. Unless noted, no rule for the calls is given here.

What was measured:
[1] = compounds binding Alexa647 anti-His antibody – biochemical, small-molecule microarray, 635 nm fluorescence, artefact control for SMM control protein annotation, primary screen (AID 1128); conditions: higher = more signal;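 also: score merges feature fluorescence with signal-to-noise for each printed compound spot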
[2] = tested on: Human papillomavirus type 1a E7 protein (residues 1-88); assay: HPV1a E7 small-molecule binders, primary screen, biochemical, small-molecule microarray, residues 1-88, 635 nm (AID 1129); conditions: small-molecule microarray binding, fluorescence 635 nm; higher = more signal
[3] = target: Focal adhesion kinase 1 (Homo sapiens) (UniProt Q05397); assay: PTK2 protein binding on printed compound slides – biochemical, small-molecule microarray, 635/667 nm fluorescence, BSA, DTT, primary screen (AID 1130); conditions: 635 nm fluorescence, higher = more signal;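 also: composite of spot emission at 667 nm and signal to noise over triplicate slides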
[4] = tested on: Fibrinogen (Alexa647-labelled); assay: Alexa647-fibrinogen binding to printed small molecules – biochemical, small-molecule microarray, 635/667 nm fluorescence, artefact control for SMM control-protein annotation, profiling panel (AID 1131); conditions: fibrinogen-A647 binding fluorescence, higher = more signal;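 also: z-score merges 667 nm fluorescence with per-spot signal-to-noise over triplicate slides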
[5] = target: Follistatin (Homo sapiens) (UniProt P19883); assay: FST protein binding to printed compounds – biochemical, small-molecule microarray, 635/667 nm fluorescence, primary screen (AID 1132); conditions: 635 nm fluorescence, higher = more signal
[6] = target: Fibroblast growth factor 2 (Homo sapiens) (UniProt P09038); assay: basic fibroblast growth factor binding to printed compounds – biochemical, small-molecule microarray, 635/667 nm fluorescence, primary screen (AID 1133); conditions: FGF2, fluorescence 635/667, higher = more signal
[7] = JC-1 mitochondrial potential readout, lung cancer cells – cell-based, A549, JC-1 fluorescence, basal, 24 h, 100 nL, profiling panel (AID 1138); conditions: higher = more signal;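 also: A549 lung adenocarcinoma cells under basal conditions with no added stimulus; test concentration not given here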
Lefty1 = Lefty1 protein binding to printed compounds – biochemical, small-molecule microarray, 635/667 nm fluorescence, primary screen (AID 1139); conditions: fluorescence 635/667, higher = more signal
[8] = tested on: wheat germ agglutinin (Triticum aestivum), Alexa647-labelled; assay: Alexa647-WGA lectin binding to printed small molecules – biochemical, small-molecule microarray, 635/667 nm fluorescence, artefact control for SMM control-protein annotation, profiling panel (AID 1140); conditions: WGA-A647 binding, 635 nm fluorescence, higher = more signal;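 also: score merges 667 nm feature emission with signal to noise over triplicate slides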
[9] = target: Luciferin 4-monooxygenase (Photinus pyralis) (UniProt P08659); assay: inhibition of purified Photinus pyralis luciferase – biochemical, luminescence, purified enzyme, 2006 set, primary screen (AID 1141); conditions: purified firefly luciferase, SteadyGlo luminescence, 30 min; higher = more signal, called active from +8 up or from −8 down;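 also: cell-free assay with purified firefly luciferase at 100 ng per well in PBS; test concentration not given here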
[10] = tested on: Wnt5a (protein binding on small-molecule microarray); assay: small molecules binding Wnt5a protein – biophysical, small-molecule microarray, 635/667 nm fluorescence, primary screen (AID 1142); conditions: 635 nm fluorescence, higher = more signal;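 also: fluorescence read at 667 nm with signal to noise per printed feature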
[11] = ATP-based viability of Huh7 replicon cells – cell-based, CellTiter-Glo luminescence, basal, 48 h, cytotoxicity control for HCV replication inhibitor project, primary screen (AID 1143); conditions: higher = more signal, called active from +8 up or from −8 down;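 also: Huh7 hepatoma cells carrying a hepatitis C replication reporter with no stimulus; test concentration not given here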
[12] = Pseudomonas biofilm growth suppression – PAO1 strain, BacTiter-Glo luminescence, LB-PBS, primary screen (AID 1144); conditions: P. aeruginosa PAO1 biofilm, 12 h, higher = more signal
[13] = basal CRE-LacZ reporter activity in PC12 – cell-based, unstimulated, primary screen (AID 1145); conditions: no forskolin, luminescence, 4.5 h, higher = more signal, called active from +8 up or from −8 down
[14] = forskolin-driven CRE-LacZ activity in PC12 – cell-based, CRE-LacZ reporter, forskolin-stimulated, primary screen (AID 1146); conditions: luminescence, 4.5 h, higher = more signal, called active from +8 up or from −8 down;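 also: PC12 cells with 6xCRE LacZ reporter stimulated by forskolin 10 µM; beta-galactosidase reporter signal reflecting CREB driven transcription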
[15] = target: Streptavidin (Streptomyces avidinii) (UniProt P22629); assay: compounds binding control protein streptavidin – biophysical, small-molecule microarray, 635/667 nm fluorescence, artefact control for SMM compound annotation, primary screen (AID 1147); conditions: higher = more signal;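 also: signal reflects streptavidin binding to arrayed compounds as a control protein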
[16] = probe aInhba binding on compound microarray – biochemical, small-molecule microarray, 635/667 nm fluorescence, primary screen (AID 1148); conditions: higher = more signal;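 also: score merges 667nm spot fluorescence with signal-to-noise for antibody binding to printed compounds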
Torsin-1A (Homo sapiens) [17] = target: Torsin-1A (Homo sapiens) (UniProt O14656); assay: TOR1A wild-type binding on microarray – cell lysate, small-molecule microarray, lysate, 635/667 nm, primary screen (AID 1149); conditions: COS7 hTOR1A-WT lysate, 635 nm fluorescence, higher = more signal
Torsin-1A (Homo sapiens) [18] = target: Torsin-1A (Homo sapiens) (UniProt O14656); assay: torsin A mutant lysate binding on microarrays – cell lysate, small-molecule microarray, COS7 lysate, 635/667 nm fluorescence, primary screen (AID 1150); conditions: COS7 hTOR1A mutant lysate, 635 nm fluorescence, higher = more signal;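 also: score pools 667 nm emission and signal to noise measuring lysate protein binding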
[19] = tested on: Sonic hedgehog protein (Shh); assay: Sonic hedgehog microarray binding compounds – biochemical, small-molecule microarray, 635/667 nm fluorescence, primary screen (AID 1151); conditions: 635 nm fluorescence, higher = more signal;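 also: Shh protein binding to compounds spotted on small-molecule microarray slides; score combines spot fluorescence intensity with signal-to-noise across triplicate slides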

Luciferin 4-monooxygenase (Photinus pyralis), sequence (P08659 whole entry, looked up): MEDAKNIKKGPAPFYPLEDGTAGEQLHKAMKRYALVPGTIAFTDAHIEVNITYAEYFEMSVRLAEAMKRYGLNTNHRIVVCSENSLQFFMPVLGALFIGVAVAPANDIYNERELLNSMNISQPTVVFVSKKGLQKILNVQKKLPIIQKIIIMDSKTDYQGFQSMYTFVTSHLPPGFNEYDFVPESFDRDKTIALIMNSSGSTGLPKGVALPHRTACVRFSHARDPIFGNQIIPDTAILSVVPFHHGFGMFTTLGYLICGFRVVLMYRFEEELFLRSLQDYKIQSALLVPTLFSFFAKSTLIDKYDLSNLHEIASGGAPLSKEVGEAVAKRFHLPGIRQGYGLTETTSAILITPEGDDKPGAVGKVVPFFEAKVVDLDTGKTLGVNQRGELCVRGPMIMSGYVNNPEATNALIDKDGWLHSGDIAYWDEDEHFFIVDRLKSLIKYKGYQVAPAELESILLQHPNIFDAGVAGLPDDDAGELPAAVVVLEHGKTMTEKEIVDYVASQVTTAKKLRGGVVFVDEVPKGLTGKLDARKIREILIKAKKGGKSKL
Follistatin (Homo sapiens), sequence (P19883 whole entry, looked up): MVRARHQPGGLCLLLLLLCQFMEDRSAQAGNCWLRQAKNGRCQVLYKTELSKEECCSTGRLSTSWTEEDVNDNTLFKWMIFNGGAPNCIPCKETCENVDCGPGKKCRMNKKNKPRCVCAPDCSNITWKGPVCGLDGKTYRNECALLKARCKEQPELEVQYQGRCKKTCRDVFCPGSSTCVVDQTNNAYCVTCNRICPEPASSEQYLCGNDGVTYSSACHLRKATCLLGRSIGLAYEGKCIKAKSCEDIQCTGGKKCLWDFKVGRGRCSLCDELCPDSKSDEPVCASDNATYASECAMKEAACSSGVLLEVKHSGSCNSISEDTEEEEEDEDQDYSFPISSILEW
Fibroblast growth factor 2 (Homo sapiens), sequence (P09038 whole entry, looked up): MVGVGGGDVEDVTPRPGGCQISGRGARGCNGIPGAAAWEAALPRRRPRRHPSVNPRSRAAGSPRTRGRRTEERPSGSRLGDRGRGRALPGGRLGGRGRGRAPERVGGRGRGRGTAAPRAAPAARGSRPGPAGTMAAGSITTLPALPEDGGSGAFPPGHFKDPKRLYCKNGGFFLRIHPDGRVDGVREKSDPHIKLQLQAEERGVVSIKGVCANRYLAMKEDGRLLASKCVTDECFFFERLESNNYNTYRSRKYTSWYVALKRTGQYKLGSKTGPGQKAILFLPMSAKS
Streptavidin (Streptomyces avidinii), sequence (P22629 whole entry, looked up): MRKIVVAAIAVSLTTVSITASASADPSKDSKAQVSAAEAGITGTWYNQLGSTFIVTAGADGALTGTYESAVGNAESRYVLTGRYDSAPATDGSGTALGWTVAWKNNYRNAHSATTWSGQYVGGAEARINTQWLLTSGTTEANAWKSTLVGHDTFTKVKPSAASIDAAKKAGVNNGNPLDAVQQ
Focal adhesion kinase 1 (Homo sapiens), sequence (Q05397 whole entry, looked up): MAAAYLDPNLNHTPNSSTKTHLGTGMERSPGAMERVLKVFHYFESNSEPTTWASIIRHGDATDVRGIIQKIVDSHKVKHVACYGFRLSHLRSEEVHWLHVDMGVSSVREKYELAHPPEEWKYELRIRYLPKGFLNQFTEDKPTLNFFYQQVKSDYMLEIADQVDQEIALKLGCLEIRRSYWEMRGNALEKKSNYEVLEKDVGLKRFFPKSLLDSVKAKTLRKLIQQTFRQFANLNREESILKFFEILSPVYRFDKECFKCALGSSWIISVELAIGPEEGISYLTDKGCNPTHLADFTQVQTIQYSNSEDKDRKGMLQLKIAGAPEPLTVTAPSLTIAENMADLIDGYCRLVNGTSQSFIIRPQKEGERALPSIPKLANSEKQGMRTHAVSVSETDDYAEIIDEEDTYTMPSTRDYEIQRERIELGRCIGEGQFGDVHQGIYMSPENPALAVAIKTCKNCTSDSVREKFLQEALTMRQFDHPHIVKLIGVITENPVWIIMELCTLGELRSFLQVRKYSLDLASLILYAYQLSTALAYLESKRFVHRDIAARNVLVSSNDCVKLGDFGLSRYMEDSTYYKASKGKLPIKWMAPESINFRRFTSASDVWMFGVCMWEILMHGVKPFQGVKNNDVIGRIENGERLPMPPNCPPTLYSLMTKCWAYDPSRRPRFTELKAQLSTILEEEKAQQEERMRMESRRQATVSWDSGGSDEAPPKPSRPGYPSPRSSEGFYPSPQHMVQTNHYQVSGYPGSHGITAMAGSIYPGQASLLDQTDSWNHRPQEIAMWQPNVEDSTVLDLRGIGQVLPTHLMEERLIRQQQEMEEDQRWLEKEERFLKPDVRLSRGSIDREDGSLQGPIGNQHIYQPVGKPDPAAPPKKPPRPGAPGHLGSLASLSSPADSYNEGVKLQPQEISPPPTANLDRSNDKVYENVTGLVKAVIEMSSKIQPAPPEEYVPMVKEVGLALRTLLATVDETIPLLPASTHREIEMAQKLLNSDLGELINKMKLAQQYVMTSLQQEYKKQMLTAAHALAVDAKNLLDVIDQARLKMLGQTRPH
Torsin-1A (Homo sapiens), sequence (O14656 whole entry, looked up): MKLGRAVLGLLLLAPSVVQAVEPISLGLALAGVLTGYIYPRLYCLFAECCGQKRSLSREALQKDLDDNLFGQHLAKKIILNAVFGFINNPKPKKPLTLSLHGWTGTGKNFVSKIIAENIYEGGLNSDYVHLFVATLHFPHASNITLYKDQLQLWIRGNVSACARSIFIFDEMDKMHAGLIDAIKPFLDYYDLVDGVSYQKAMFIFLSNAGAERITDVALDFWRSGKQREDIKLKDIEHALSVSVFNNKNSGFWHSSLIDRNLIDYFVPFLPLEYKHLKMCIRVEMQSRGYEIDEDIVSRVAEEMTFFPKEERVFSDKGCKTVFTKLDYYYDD

Row | Compound | composite z-score [1] | composite z-score [2] | composite z-score [3] | composite z-score [4] | composite z-score [5] | composite z-score [6] | z-score [7] | composite z-score (Lefty1) | composite z-score [8] | z-score [9] | composite z-score [10] | z-score [11] | z-score [12] | z-score [13] | z-score [14] | composite z-score [15] | composite z-score [16] | composite z-score (Torsin-1A (Homo sapiens) [17]) | composite z-score (Torsin-1A (Homo sapiens) [18]) | composite z-score [19]
1 | Cc1ccc([C@H]2C(C(=O)O)=C[C@@H](C(C)C)N2S(=O)(=O)c2ccc(C)cc2)cc1 | 1.96 | 1.29 | 1.3 | 0.956 | 0.126 | -0.376 | -0.209 | -0.297 | 0.133 | 1.85 (inactive) | -0.167 | 0.0491 (inactive) | 0.633 (inactive) | -0.424 (inactive) | 1.01 (inactive) | 0.946 | 0.0173 | -0.165 | 0.28 | -0.542
2 | O=C1OCCC/C=C\[C@H]2OC34C=CCN(Cn5nnc6ccccc65)C(=O)[C@H]3N(CCCO)C(=O)[C@@H]4C12 (stereo not given in full) | 3.1 | -0.162 | -0.0245 | -1.94 | -0.99 | -1.06 | -0.275 | -0.517 | -0.107 | 0.656 (inactive) | -0.8 | 0.464 (inactive) | -0.354 (inactive) | -0.623 (inactive) | 0.168 (inactive) | -1.29 | -0.182 | -2.04 | 1.14 | -0.144
3 | O=C(NCC(O)CO)[C@@]1(Cc2ccccc2)N=C(c2ccc(OCCCO)cc2)O[C@H]1c1ccccc1 (stereo not given in full) | 3.21 | 1.2 | 0.0855 | 0.956 | 1.29 | 0.331 | 1.44 | -0.836 | 0.922 | -1.6 (inactive) | 0.626 | -2.66 (inactive) | -0.473 (inactive) | 3.33 (inactive) | 0.768 (inactive) | 0.993 | 1.03 | 0.477 | 1.23 | -0.959
4 | CN(C)CCCC[C@@H]1NC(=O)[C@@H]2C[C@H](C(=O)NCCCCCCN)[C@H](c3ccc(O)cc3)N2C1=O | 0.297 | 1.19 | 1.55 | 0.763 | 1.35 | 0.787 | -0.729 | 0.829 | 0.998 | 0.37 (inactive) | 0.346 | 0.255 (inactive) | -0.481 (inactive) | -0.122 (inactive) | 0.208 (inactive) | 1.19 | 0.554 | 0.613 | 0.901 | 0.945
5 | O=C1O[C@@H](c2ccccc2)[C@@H](c2ccccc2)N2[C@@H](c3ccc(O)cc3)[C@]3(C(=O)Nc4ccc(C#CCCO)cc43)[C@@H](C(=O)N3CCCCCCC3)[C@H]12 | 2.27 | 1.24 | 0.724 | 0.952 | 1.42 | 0.94 | -0.158 | 1.26 | 1.21 | 0.0848 (inactive) | 0.409 | -0.915 (inactive) | -0.547 (inactive) | -0.114 (inactive) | -0.394 (inactive) | 1.55 | 1.46 | 1.37 | 1 | 0.887
